Experimental data reported in PMC7862700, “An all-to-all approach to the identification of sequence-specific readers for epigenetic DNA modifications on cytosine”.

Tests used:
Experiment in all cases: DAPPL (digital affinity profiling via proximity ligation, sequencing); 10 mM Tris-HCl pH 7.5, 50 mM NaCl, 1 mM DTT, 4% glycerol, room temperature, 30 min; GST-TFs on glutathione beads, 16-mer random dsDNA library, 0.1% formaldehyde crosslink after washing; high values mean tight binding
FLI1 = target: T1, FLI1 (Homo sapiens, UniProt Q01543 1-452); conditions: protein: recombinant; tags: N-terminal GST; dsDNA, one strand shown
T1 sequence: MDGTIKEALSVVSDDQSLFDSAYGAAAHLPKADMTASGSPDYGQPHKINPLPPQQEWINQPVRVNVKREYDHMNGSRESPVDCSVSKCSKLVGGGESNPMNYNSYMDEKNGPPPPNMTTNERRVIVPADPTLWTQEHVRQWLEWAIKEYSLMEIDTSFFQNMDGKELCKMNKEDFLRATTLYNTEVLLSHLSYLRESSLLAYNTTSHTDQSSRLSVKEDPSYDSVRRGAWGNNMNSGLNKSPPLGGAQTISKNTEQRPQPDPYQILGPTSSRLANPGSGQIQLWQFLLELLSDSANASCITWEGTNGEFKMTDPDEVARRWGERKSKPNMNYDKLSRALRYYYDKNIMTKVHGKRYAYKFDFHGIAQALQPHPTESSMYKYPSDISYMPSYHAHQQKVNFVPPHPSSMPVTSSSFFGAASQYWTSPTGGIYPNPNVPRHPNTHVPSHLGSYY
Method in brief: (§1)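 Human transcription factors were made in yeast as GST fusions, captured on glutathione beads and barcoded with DNA. With a tag-only sample included, the pool was incubated with 200 nmole of a random double-stranded 16-mer DNA library in Tris/NaCl/DTT/glycerol buffer at room temperature for 30 min, then crosslinked with 0.1% formaldehyde after washing, ligated by proximity, amplified and sequenced. For binding signal, each hexamer's read frequency for a factor is divided by its frequency for the tag-only sample.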

ELK1 = target: T2, ELK1 (Homo sapiens, UniProt P19419 1-428); conditions: protein: recombinant; tags: N-terminal GST; dsDNA, one strand shown
T2 sequence: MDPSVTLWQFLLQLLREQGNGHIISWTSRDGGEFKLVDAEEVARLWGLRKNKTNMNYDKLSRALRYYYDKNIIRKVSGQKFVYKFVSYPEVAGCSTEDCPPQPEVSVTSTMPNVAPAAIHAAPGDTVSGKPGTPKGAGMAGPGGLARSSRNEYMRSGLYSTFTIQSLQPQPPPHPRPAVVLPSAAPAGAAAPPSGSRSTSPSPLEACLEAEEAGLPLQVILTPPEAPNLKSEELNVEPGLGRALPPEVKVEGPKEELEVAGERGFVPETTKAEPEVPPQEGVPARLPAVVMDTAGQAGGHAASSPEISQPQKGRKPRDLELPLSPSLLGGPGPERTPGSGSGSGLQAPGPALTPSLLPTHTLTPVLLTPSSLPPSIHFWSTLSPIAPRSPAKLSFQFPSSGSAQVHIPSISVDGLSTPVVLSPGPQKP
Method in brief: as §1

GABPA = target: T3, GABPA (Homo sapiens, UniProt Q06546 1-454); conditions: protein: recombinant; tags: N-terminal GST; dsDNA, one strand shown
T3 sequence: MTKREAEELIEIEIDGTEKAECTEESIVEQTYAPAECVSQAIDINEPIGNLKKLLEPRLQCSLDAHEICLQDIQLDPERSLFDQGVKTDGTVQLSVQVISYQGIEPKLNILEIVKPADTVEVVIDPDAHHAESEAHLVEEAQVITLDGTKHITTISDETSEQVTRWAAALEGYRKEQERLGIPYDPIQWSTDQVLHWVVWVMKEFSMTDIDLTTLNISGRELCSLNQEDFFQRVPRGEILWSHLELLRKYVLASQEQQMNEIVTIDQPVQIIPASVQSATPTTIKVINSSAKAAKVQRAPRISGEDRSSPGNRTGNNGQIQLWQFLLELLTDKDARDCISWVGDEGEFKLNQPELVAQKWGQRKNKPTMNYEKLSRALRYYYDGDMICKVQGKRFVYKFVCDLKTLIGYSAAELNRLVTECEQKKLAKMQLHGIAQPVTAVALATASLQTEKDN
Method in brief: as §1

ERG = target: T4, ERG (Homo sapiens, UniProt P11308 1-479); conditions: protein: recombinant; tags: N-terminal GST; dsDNA, one strand shown
T4 sequence: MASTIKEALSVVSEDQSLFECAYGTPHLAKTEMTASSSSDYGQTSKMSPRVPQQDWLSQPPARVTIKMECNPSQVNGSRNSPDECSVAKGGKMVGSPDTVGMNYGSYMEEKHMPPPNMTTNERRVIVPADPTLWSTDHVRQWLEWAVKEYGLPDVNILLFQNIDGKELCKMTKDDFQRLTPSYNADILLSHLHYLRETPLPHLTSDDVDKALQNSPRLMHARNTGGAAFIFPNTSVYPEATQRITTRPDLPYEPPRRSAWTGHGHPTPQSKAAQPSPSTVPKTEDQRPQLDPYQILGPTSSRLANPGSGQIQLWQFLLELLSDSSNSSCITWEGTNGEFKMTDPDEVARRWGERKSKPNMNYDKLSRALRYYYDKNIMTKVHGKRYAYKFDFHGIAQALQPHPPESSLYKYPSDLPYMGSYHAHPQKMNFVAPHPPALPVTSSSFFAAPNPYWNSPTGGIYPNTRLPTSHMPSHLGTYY
Method in brief: as §1

ELF1 = ELF1 (Homo sapiens, UniProt P32519 1-619); conditions: protein: recombinant; tags: N-terminal GST; dsDNA, one strand shown
Chain of ELF1 (P32519 whole entry): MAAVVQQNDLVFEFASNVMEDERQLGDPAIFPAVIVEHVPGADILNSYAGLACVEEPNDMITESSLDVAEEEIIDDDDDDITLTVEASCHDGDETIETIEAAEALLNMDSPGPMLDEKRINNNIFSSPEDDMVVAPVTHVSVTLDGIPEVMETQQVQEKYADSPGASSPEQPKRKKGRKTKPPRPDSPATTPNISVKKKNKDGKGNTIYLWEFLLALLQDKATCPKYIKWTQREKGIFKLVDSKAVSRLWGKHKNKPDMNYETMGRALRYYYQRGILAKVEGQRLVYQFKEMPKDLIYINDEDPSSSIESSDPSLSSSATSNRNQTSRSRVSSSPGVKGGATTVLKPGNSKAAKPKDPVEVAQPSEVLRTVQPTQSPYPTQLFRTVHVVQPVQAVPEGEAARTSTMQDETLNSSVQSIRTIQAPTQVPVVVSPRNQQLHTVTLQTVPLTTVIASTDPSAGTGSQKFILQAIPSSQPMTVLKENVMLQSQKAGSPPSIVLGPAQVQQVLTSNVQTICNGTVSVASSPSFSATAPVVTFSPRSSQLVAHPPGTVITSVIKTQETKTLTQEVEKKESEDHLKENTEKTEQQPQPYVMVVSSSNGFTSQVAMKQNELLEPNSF
Method in brief: as §1

EHF = target: T5, EHF (Homo sapiens, UniProt Q9NZC4 1-300); conditions: protein: recombinant; tags: N-terminal GST; dsDNA, one strand shown
T5 sequence: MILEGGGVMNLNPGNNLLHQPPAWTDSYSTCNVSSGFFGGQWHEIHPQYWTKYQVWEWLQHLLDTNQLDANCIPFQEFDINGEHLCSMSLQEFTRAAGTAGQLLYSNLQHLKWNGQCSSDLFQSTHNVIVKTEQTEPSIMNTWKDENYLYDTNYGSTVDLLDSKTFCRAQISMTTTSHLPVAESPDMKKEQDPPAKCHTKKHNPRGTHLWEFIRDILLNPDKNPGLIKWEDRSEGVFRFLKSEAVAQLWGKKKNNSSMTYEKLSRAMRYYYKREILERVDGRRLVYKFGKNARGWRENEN
Method in brief: as §1

SPI1 = SPI1 (Homo sapiens, UniProt P17947 1-270); conditions: protein: recombinant; tags: N-terminal GST; dsDNA, one strand shown
Method in brief: as §1

SPIB = SPIB (Homo sapiens, UniProt Q01892 1-262); conditions: protein: recombinant; tags: N-terminal GST; dsDNA, one strand shown
Chain of SPIB (Q01892 whole entry): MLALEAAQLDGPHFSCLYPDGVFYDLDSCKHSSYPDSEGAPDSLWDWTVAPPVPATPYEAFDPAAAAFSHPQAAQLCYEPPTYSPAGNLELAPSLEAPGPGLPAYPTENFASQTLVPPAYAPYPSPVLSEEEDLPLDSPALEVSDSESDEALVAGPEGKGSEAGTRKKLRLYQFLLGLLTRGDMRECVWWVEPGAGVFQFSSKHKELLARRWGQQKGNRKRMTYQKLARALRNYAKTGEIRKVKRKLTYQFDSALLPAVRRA
Method in brief: as §1

ELK3 = target: T6, ELK3 (Homo sapiens, UniProt P41970 1-407); conditions: protein: recombinant; tags: N-terminal GST; dsDNA, one strand shown
T6 sequence: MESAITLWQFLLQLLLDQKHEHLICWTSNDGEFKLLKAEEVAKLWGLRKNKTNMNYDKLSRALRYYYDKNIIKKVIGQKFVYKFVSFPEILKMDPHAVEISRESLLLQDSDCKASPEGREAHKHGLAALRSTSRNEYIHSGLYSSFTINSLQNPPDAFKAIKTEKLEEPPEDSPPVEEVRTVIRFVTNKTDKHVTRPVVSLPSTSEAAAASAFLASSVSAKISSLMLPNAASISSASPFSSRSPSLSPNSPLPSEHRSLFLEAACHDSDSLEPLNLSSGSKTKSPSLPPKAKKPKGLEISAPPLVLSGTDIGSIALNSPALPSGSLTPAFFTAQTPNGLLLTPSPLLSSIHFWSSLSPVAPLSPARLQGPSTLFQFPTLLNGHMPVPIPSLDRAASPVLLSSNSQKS
Method in brief: as §1

FEV = target: T7, FEV (Homo sapiens, UniProt Q99581 1-238); conditions: protein: recombinant; tags: N-terminal GST; dsDNA, one strand shown
T7 sequence: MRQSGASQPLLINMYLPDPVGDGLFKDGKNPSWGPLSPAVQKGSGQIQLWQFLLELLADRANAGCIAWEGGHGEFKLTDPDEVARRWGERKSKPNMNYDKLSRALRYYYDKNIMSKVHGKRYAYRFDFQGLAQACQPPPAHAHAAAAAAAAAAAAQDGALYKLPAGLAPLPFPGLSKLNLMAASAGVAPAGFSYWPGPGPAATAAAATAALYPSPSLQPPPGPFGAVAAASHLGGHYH
Method in brief: as §1

ETV5 = ETV5 (Homo sapiens, UniProt P41161 1-510); conditions: protein: recombinant; tags: N-terminal GST; dsDNA, one strand shown
Chain of ETV5 (P41161 whole entry): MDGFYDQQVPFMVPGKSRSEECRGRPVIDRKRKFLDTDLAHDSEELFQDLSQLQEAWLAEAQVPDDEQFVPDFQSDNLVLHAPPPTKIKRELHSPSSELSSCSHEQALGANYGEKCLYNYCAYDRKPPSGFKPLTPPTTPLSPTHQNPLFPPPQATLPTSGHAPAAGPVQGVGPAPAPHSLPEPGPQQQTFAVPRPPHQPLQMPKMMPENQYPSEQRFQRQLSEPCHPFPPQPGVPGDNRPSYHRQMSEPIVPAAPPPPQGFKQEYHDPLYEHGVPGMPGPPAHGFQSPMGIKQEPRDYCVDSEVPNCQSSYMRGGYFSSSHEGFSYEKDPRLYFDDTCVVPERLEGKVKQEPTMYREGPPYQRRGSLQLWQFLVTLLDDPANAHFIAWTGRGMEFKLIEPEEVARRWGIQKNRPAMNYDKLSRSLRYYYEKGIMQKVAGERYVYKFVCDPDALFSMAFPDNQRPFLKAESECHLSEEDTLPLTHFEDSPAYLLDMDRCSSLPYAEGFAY
Method in brief: as §1

HSF1 = HSF1 (Homo sapiens, UniProt Q00613 1-529); conditions: protein: recombinant; tags: N-terminal GST; chain copies: 3; dsDNA, one strand shown
Chain of HSF1 (Q00613 whole entry): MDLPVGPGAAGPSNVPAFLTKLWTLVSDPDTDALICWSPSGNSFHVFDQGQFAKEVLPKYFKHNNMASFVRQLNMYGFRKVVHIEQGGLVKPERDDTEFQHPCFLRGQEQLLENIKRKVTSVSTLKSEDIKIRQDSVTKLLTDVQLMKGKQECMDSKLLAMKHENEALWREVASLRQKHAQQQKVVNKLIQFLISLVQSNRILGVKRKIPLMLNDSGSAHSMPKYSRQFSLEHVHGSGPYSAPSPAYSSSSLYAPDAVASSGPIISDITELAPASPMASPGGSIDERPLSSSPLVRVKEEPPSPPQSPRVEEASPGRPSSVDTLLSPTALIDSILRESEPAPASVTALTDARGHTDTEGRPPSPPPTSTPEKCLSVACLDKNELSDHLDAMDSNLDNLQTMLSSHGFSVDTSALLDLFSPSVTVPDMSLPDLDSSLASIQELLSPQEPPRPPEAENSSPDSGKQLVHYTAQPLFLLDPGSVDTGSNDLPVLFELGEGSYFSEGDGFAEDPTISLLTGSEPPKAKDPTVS
Method in brief: as §1

SPIC = target: T8, SPIC (Homo sapiens, UniProt Q8N5J4 1-248); conditions: protein: recombinant; tags: N-terminal GST; dsDNA, one strand shown
T8 sequence: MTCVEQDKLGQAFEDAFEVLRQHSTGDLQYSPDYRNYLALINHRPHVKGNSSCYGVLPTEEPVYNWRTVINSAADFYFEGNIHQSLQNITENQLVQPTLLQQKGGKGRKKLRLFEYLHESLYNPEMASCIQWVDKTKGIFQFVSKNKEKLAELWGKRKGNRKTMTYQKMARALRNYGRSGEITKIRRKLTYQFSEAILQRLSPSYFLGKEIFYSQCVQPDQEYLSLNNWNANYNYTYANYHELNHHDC
Method in brief: as §1

ELF4 = ELF4 (Homo sapiens, UniProt Q99607 1-663); conditions: protein: recombinant; tags: N-terminal GST; dsDNA, one strand shown
Chain of ELF4 (Q99607 whole entry): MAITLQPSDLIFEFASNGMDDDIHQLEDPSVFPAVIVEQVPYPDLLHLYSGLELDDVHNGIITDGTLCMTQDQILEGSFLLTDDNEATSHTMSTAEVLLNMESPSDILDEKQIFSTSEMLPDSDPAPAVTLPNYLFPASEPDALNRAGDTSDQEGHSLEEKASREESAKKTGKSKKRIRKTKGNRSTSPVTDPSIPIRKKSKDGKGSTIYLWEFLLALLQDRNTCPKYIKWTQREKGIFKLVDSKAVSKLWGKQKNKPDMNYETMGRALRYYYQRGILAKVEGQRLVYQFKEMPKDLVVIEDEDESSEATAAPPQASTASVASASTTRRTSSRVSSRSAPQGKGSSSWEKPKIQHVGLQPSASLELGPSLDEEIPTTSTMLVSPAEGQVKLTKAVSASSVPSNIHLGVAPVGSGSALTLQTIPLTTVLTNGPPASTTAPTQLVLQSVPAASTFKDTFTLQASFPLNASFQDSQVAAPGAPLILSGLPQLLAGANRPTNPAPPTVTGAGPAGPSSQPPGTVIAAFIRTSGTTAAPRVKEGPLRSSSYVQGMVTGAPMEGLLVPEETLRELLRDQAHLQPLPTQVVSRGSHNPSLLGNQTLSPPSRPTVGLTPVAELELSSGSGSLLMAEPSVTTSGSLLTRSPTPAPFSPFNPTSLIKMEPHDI
Method in brief: as §1

ELK4 = target: T9, ELK4 (Homo sapiens, UniProt P28324-2 1-405); conditions: protein: recombinant; tags: N-terminal GST; dsDNA, one strand shown
T9 sequence: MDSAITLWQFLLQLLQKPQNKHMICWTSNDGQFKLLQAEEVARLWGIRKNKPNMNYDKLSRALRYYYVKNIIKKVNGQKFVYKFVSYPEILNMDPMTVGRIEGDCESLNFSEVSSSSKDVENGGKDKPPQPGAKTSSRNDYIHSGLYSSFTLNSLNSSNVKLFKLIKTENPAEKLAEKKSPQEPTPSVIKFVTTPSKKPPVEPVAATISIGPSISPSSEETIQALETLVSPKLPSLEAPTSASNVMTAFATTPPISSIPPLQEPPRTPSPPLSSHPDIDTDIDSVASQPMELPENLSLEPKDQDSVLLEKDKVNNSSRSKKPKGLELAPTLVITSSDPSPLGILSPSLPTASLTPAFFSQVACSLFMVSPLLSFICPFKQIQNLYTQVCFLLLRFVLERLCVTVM
Method in brief: as §1

ETV2 = target: T10, ETV2 (Homo sapiens, UniProt O00321 1-342); conditions: protein: recombinant; tags: N-terminal GST; dsDNA, one strand shown
T10 sequence: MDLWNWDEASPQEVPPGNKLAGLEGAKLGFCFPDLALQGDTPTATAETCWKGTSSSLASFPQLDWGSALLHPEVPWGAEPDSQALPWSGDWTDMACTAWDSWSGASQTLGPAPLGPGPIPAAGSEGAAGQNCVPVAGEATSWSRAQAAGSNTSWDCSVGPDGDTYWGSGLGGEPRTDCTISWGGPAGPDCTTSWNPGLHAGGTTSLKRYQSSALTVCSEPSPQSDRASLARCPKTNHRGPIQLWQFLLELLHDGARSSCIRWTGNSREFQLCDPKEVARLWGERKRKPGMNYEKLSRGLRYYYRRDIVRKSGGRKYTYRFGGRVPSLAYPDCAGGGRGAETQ
Method in brief: as §1

ELF3 = target: T11, ELF3 (Homo sapiens, UniProt P78545 1-371); conditions: protein: recombinant; tags: N-terminal GST; dsDNA, one strand shown
T11 sequence: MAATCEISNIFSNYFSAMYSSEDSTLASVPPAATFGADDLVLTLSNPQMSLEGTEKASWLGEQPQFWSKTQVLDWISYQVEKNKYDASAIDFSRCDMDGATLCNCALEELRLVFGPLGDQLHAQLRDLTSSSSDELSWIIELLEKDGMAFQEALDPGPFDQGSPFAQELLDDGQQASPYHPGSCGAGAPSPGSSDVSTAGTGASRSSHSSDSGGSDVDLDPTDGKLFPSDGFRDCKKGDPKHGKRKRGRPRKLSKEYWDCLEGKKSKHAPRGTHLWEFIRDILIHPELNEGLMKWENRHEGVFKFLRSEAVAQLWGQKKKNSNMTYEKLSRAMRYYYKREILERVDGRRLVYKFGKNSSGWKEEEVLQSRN
Method in brief: as §1

CRX = CRX (Homo sapiens, UniProt O43186 1-299); conditions: protein: recombinant; tags: N-terminal GST; dsDNA, one strand shown
Chain of CRX (O43186 whole entry): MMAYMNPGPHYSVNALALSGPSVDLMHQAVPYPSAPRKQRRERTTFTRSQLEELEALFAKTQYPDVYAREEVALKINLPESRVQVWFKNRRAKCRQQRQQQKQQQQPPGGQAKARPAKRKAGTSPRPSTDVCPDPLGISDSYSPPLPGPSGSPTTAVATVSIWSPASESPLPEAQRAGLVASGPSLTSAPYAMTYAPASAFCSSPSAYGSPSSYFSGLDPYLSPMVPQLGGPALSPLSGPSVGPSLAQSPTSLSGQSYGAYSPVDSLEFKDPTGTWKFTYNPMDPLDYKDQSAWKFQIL
Method in brief: as §1

ETV1 = ETV1 (Homo sapiens, UniProt P50549 1-477); conditions: protein: recombinant; tags: N-terminal GST; dsDNA, one strand shown
Chain of ETV1 (P50549 whole entry): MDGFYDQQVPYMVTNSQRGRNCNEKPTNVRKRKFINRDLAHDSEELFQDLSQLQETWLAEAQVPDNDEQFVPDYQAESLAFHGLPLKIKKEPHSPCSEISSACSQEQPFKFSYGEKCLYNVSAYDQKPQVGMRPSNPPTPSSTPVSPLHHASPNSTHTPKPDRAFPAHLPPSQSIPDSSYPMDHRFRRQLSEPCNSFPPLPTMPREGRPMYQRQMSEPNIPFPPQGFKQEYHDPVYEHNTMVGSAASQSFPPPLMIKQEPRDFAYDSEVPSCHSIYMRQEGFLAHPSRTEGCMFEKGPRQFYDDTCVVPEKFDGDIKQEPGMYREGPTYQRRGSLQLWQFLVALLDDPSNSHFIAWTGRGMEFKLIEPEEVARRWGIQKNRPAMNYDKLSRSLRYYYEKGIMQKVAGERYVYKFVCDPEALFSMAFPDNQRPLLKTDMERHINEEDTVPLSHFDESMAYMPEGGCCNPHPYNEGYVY
Method in brief: as §1

Q: What does the source list for TATCTA?
A: binding signal (FLI1): 1.18 fold enrichment (6-mer frequency, TF over GST control); binding signal (ELK1): 1.23 fold enrichment (6-mer frequency, TF over GST control); binding signal (GABPA): 1.35 fold enrichment (6-mer frequency, TF over GST control); binding signal (ERG): 1.18 fold enrichment (6-mer frequency, TF over GST control); binding signal (ELF1): 1.18 fold enrichment (6-mer frequency, TF over GST control); binding signal (EHF): 1.2 fold enrichment (6-mer frequency, TF over GST control); binding signal (SPI1): 1.27 fold enrichment (6-mer frequency, TF over GST control); binding signal (SPIB): 1.28 fold enrichment (6-mer frequency, TF over GST control); binding signal (ELK3): 1.28 fold enrichment (6-mer frequency, TF over GST control); binding signal (FEV): 1.19 fold enrichment (6-mer frequency, TF over GST control); binding signal (ETV5): 1.14 fold enrichment (6-mer frequency, TF over GST control); binding signal (HSF1): 1.66 fold enrichment (6-mer frequency, TF over GST control); binding signal (SPIC): 1.19 fold enrichment (6-mer frequency, TF over GST control); binding signal (ELF4): 1.22 fold enrichment (6-mer frequency, TF over GST control); binding signal (ELK4): 1.2 fold enrichment (6-mer frequency, TF over GST control); binding signal (ETV2): 1.25 fold enrichment (6-mer frequency, TF over GST control); binding signal (ELF3): 1.34 fold enrichment (6-mer frequency, TF over GST control); binding signal (CRX): 1.73 fold enrichment (6-mer frequency, TF over GST control); binding signal (ETV1): 1.14 fold enrichment (6-mer frequency, TF over GST control)
